Here are results for five molecules from PubChem BioAssay (NCATS).

Inconclusive results are not listed. A call without a number means that no potency is given here. A number with no mark means an inactive call. The source made the active and inactive calls. Unless noted, the call rests on the fitted dose curve.

Bile acid receptor (Homo sapiens), sequence (Q96RI1 whole entry, looked up): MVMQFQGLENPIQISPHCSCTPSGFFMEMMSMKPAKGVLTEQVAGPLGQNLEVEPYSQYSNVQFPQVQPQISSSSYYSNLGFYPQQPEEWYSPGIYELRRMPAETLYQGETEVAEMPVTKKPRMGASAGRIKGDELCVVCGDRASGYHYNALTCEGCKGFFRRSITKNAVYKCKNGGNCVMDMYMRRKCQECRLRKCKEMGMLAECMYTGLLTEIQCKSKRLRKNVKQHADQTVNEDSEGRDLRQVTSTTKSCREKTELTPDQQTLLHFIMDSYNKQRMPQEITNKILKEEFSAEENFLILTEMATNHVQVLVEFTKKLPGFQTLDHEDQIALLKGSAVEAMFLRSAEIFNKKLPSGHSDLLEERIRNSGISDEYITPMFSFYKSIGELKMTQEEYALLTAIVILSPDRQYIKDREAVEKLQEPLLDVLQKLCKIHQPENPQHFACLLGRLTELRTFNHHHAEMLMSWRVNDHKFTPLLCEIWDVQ
Vitamin D3 receptor (Homo sapiens), sequence (P11473 whole entry, looked up): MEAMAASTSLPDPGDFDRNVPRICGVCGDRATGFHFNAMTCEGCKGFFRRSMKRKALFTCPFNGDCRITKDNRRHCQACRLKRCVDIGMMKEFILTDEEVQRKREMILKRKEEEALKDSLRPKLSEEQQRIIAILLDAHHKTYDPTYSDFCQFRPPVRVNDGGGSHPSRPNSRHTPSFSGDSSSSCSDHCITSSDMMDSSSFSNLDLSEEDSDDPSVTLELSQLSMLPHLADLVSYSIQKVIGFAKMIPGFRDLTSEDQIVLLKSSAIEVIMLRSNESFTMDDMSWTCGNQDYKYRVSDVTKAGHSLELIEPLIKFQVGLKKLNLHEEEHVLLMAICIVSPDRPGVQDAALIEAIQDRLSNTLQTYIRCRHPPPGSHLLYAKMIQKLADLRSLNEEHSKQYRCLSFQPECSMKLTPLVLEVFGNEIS
Estrogen receptor (Homo sapiens), sequence (P03372 whole entry, looked up): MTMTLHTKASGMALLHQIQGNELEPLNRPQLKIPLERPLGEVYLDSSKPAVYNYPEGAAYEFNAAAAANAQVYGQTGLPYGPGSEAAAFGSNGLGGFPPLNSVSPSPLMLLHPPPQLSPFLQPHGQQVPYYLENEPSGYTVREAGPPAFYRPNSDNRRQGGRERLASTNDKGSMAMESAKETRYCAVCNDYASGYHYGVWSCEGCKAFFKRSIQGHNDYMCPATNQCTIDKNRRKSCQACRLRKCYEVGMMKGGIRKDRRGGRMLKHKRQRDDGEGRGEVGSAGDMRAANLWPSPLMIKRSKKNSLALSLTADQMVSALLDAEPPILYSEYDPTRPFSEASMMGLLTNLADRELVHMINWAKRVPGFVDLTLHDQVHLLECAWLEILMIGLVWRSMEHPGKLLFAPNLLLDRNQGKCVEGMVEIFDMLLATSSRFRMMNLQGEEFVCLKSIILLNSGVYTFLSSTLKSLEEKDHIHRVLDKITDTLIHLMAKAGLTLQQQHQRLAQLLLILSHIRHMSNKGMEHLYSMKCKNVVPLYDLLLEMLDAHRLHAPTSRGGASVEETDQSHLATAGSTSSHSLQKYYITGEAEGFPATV
Glucocorticoid receptor (Homo sapiens), sequence (P04150 whole entry, looked up): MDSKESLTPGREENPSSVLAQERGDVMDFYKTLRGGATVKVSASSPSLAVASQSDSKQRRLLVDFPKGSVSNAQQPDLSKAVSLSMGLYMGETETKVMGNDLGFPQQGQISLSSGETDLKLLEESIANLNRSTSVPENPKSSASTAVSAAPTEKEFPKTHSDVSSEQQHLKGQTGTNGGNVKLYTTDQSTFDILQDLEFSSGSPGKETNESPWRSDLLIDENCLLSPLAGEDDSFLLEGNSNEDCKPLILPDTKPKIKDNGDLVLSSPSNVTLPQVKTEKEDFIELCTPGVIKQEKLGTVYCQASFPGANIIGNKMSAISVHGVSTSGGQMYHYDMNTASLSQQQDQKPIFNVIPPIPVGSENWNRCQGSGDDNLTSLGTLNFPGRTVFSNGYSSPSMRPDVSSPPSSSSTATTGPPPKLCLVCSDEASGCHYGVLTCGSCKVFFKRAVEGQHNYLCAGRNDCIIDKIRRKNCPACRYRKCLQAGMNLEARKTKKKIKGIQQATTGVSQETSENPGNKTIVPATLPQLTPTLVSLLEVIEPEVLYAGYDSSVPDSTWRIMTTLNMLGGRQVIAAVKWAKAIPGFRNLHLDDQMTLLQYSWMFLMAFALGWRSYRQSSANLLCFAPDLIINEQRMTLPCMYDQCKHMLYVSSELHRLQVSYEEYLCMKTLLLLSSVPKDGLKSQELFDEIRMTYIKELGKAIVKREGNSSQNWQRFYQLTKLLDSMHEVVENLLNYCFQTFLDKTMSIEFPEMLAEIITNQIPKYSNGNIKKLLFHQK

The first test has as its target Estrogen receptor (Homo sapiens) (UniProt P03372). Briefly: qHTS assay for small molecule antagonists of estrogen receptor alpha signaling (AID 588513; active means well fitted curve in the direction sought with a large enough effect in the signal ratio, with a control signal flat, not every such curve was filed as active; the % refers to the signal ratio; further: potency means the concentration at half of the fitted maximal effect). The following applies: ER-alpha-UAS-bla HEK293, beta-lactamase ratio, antagonist mode; series mostly up to 76.9 µM. From the text: (§1) NIH Chemical Genomics Center [NCGC]
(§2) U.S. Environmental Protection Agency [EPA]
(§3) National Institutes of Environmental Health Sciences [NIEHS]
(§4) National Toxicology Program [NTP]
Estrogen receptor alpha (ER-alpha) is an important member of nuclear hormone receptors. ER-alpha plays important role in breast cancer as well as in other women's health issues. The majority of breast cancers is estrogen receptor (ER) positive and depends on estrogen for growth. There is also growing concern for some of environmental chemicals which may contribute the increasing the incidence of breast cancer. Therefore, it is important to understand the effect of environmental chemicals in ER-alpha signaling pathway.
(§5) NCGC Assay Protocol Summary
Using a beta-lactamase reporter-gene under control of the ER response element, a cell-based assay [ER-alpha-UAS-bla GripTiteTM cell-Based Assay from Invitrogen] was used to measure ER-alpha signaling pathway in antagonist mode. ER-alpha-UAS-bla-GripTite HEK 293 cells were used with assay medium containing 2% charcoal/dextran treated FBS, 0.1 mM NEAA and 1 mM sodium pyruvate. Cells were cultured in this assay medium overnight in the flasks before the assay. The assay was performed in clear bottom black Greiner 1536-well plates. 17-beta-estradiol was used as a positive control in the screen. Library compounds were measured for their ability to inhibit the reporter gene activity. Compounds were screened in a titration series in 1536-well format. […] Data was normalized relative to 17-beta-estradiol control (0.5nM, 100%), and DMSO only wells (basal, 0%). Concentration-response titration points for each compound were fitted to the Hill equation yielding concentrations of half-maximal inhibition (IC50) and maximal response (efficacy) values.
qHTS protocol for ER-alpha beta-lactamase assay in antagonist mode
(§6) [Step] [Parameter] [Value] [Description]
1. Reagent; 5 uL; 5000 cells/well
2. Incubation; 37 C for 4 hrs
- Dose response, Start 38uM, 1:2 dilutions with duplicates […]
9. Detection; Fluorescence; Envision plate reader or Acumen plate reader
In general terms: In qHTS, concentration-response curves come from the screen itself.
`Cc1cc(O)c2c(c1)C(=O)c1cccc(O)c1C2=O`: the Potency entry is “inactive”.
With `CC(C=CC1=C(C)CCCC1(C)C)=CC=CC(C)=CC(=O)Nc1ccc(O)cc1`, the Potency is 31.6 µM [inhibitor] (active).
Take `OC[C@@H](O)[C@@H](O)[C@H](O)[C@@H](O)CO`: the Potency entry was “inactive”.

For the next test, the target named is Bile acid receptor (Homo sapiens) (UniProt Q96RI1). Briefly: qHTS assay for small molecule antagonists of farnesoid X receptor signaling (AID 588526). Further: potency means the concentration at half of the fitted maximal effect. To be noted: HEK293T FXR-UAS-bla, beta-lactamase ratio, antagonist mode; series mostly up to 76.7 µM. In short, it runs like this:
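Beta-lactamase reporter antagonist mode: HEK293T FXR-UAS-bla cells, titrated compound, CDCA stimulation, 16 h 37 C, CCF4 dye 2 h RT. Data normalized to CDCA 50 uM and DMSO; Hill-fit IC50.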
In the case of `Cc1cc(O)c2c(c1)C(=O)c1cccc(O)c1C2=O`, the Potency result is “inactive”.
On the same count and under the same terms, for `CC(C=CC1=C(C)CCCC1(C)C)=CC=CC(C)=CC(=O)Nc1ccc(O)cc1` the value was 39.8 µM (active).
On the same count and under the same terms, as for `O=C1c2cccc(O)c2C(=O)c2c(O)cc(CO)cc21`, the entry is “inactive”.

The next test concerns the target Glucocorticoid receptor (Homo sapiens) (UniProt P04150). Briefly: qHTS assay for small molecule agonists of glucocorticoid receptor signaling (AID 588532; active means well fitted curve in the direction sought with a large enough effect in the signal ratio, with a control signal flat; the % refers to the signal ratio). The following applies: HeLa MMTV-bla, beta-lactamase ratio, agonist, 18 h; stronger effect = higher value; percent of dexamethasone control, DMSO zero. From the text:
NIH Chemical Genomics Center [NCGC] U.S. Environmental Protection Agency [EPA] National Institutes of Environmental Health Sciences [NIEHS] National Toxicology Program [NTP] NCGC Assay Overview The Glucocorticoid receptor (GR), a nuclear receptor subfamily member and its natural ligands includes […] etc. The GR is a validated drug target for inflammation. GR ligands such as dexamethasone are clinically available as anti-inflammatory drugs. Glucocorticoids implicate role in carbohydrate, protein and lipid metabolisms and programmed cell death. They are also a component of many chemotherapy regimens for the treatment of leukemias, lymphomas, and myelomas because of their role in the induction of apoptosis.
NCGC Assay Protocol Summary Using a beta-lactamase reporter-gene under control of glucocorticoid response element (GRE), a cell-based assay [CellSensor MMTV-bla HeLa cell line assay developed by Invitrogen] was used to measure GR ligands signaling. CellSensor MMTV-bla HeLa cells were used with assay medium containing 1% charcoal/dextran treated FBS, 0.1 mM NEAA, 1 mM sodium pyruvate and 25mM HEPES. The assay was performed in clear bottom black Greiner 1536-well plates. Dexamethasone and Mifepristine were used in the screen as agonist and antagonist positive controls respectively. Library compounds were measured for their ability to stimulate the reporter gene activity. Compounds were screened in a titration series in 1536-well format. The fluorescence intensity (405 nm excitation, 460/530 nm emission) was measured using an EnVision plate reader. Data was normalized relative to Dexamethasone control (0.1 uM, 100%), and DMSO only wells (basal, 0%). Concentration-response titration points for each compound were fitted to the Hill equation yielding concentrations of half-maximal stimulation (EC50) and maximal response (efficacy) values. qHTS protocol for GR beta-lactamase assay in agonist mode [Step] [Parameter] [Value] [Description] 1. Reagent; 6 uL; 1500 cells/well 2. Incubation; 37 C for 3-5 hrs 3. […] Detection; Fluorescence; Envision plate reader
On to `CC(C=CC1=C(C)CCCC1(C)C)=CC=CC(C)=CC(=O)Nc1ccc(O)cc1`, for which the activation was 5.23%.
In the case of `O=C1c2cccc(O)c2C(=O)c2c(O)cc(CO)cc21`, the activation is -14.5%.
On the same count and under the same terms, for `C[C@]12CC[C@@H]3c4ccc(O)cc4CC[C@H]3[C@H]1CC[C@H]2O` the value was -15.8%.

The next test shares this target. Briefly: qHTS assay for small molecule antagonists of glucocorticoid receptor signaling (AID 588533; active means well fitted inhibition curve with a large enough effect in the signal ratio, with a control signal flat, not every such curve was filed as active; the % refers to the signal ratio; further: potency means the concentration at half of the fitted maximal effect). The following applies: HeLa MMTV-bla, GRE beta-lactamase ratio, antagonist mode, 18 h; series mostly up to 76.8 µM. In short, it runs like this:
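Antagonist-mode qHTS: compound titrations added to GRE-bla HeLa cells, then dexamethasone 2 nM final; 18 h, 37 C. CCF4 FRET fluorescence normalized to dexamethasone and DMSO; IC50 from Hill fit.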
For the molecule `Cc1cc(O)c2c(c1)C(=O)c1cccc(O)c1C2=O`, the Potency result was “inactive”.
`O=C1c2cccc(O)c2C(=O)c2c(O)cc(CO)cc21`: the Potency result was “inactive”.
As for `C[C@]12CC[C@@H]3c4ccc(O)cc4CC[C@H]3[C@H]1CC[C@H]2O`, the Potency was 15.8 µM (active).

The next test deals with Peroxisome proliferator-activated receptor gamma (Homo sapiens) (UniProt P37231). Briefly: qHTS assay for small molecule agonists of peroxisome proliferator-activated receptor gamma signaling (AID 588536; active means well fitted curve in the direction sought with a large enough effect in the signal ratio, with a control signal flat, not every such curve was filed as active; the % refers to the signal ratio). To be noted: HEK293 PPARg-UAS-bla, beta-lactamase ratio, 16 h, percent of rosiglitazone response, DMSO as zero; series mostly up to 76.7 µM. The method in brief: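 GeneBLAzer PPAR-gamma-UAS-bla HEK293 cells in 1% charcoal/dextran-treated FBS medium were treated 16 h at 37 C with compounds. Beta-lactamase activity was read by CCF4 ratio (460/530 nm). Response was normalized to 2 uM rosiglitazone (100%) and DMSO, then Hill-fitted for EC50 and efficacy.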
Peroxisome proliferator-activated receptor gamma (Homo sapiens), sequence (P37231 whole entry, looked up): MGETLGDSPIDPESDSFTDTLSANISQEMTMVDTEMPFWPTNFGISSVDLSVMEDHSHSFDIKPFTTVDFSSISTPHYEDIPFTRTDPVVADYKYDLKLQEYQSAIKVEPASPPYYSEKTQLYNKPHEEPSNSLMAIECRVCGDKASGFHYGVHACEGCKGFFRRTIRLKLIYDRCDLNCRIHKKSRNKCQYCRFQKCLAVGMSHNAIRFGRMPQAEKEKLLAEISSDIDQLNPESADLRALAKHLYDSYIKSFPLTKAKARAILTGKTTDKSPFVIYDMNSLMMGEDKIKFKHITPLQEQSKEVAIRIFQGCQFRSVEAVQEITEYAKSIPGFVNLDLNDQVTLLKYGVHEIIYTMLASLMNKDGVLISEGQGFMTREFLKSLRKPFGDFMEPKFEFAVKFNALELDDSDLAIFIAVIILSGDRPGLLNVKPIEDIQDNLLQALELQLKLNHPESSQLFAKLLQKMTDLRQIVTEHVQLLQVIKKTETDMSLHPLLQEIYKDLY
For the molecule `Cc1cc(O)c2c(c1)C(=O)c1cccc(O)c1C2=O`, the outcome was inactive.
For the molecule `OC[C@@H](O)[C@@H](O)[C@H](O)[C@@H](O)CO`, the outcome was inactive.
The same measure, in the same setting: as for `C[C@]12CC[C@@H]3c4ccc(O)cc4CC[C@H]3[C@H]1CC[C@H]2O`, the entry is “inactive”.

A further test has as its target Vitamin D3 receptor (Homo sapiens) (UniProt P11473). Briefly: qHTS assay for small molecule antagonists of vitamin D receptor signaling (AID 588541).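 Further: receptor activated by calcitriol during compound treatment.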 The following applies: HEK293T VDR-UAS-bla, beta-lactamase ratio, antagonist mode; series mostly up to 76.7 µM. In short, it runs like this:
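Antagonist-mode beta-lactamase reporter assay: HEK293T VDR-UAS-bla cells were exposed to titrated compound alongside 1-alpha,25-dihydroxyvitamin D3 at 3 nM final for 16 h. Values were normalized to the 50 nM agonist control and DMSO basal, with IC50 and efficacy from Hill equation fits.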
`Cc1cc(O)c2c(c1)C(=O)c1cccc(O)c1C2=O`: the outcome was inactive.
Same read-out and setting: for `O=C1c2cccc(O)c2C(=O)c2c(O)cc(CO)cc21` the value was “inactive”; for `OC[C@@H](O)[C@@H](O)[C@H](O)[C@@H](O)CO`, “inactive”.
As for `C[C@]12CC[C@@H]3c4ccc(O)cc4CC[C@H]3[C@H]1CC[C@H]2O`, the result was inactive.

For another test the target is unchanged. Briefly: qHTS assay for small molecule agonists of vitamin D receptor signaling (AID 588543). To be noted: HEK293T VDR-UAS-bla, beta-lactamase ratio, 16 h; series mostly up to 76.8 µM.
Description: as §1, §2, §3, §4
The Vitamin D receptor (VDR) is a member of nuclear hormone receptor superfamily and it plays a critical role in calcium homeostasis and bone metabolism. It plays a role in inducing cell differentiation, inhibiting cell growth and in thrombogenicity. So, VDR that mediates these effects represents a pharmacological target in prevention and treatment of hyperproliferative malignancies, such as cancer and psoriasis, cardiovascular, immunological, inflammatory and renal diseases etc.
as §5
Using a beta-lactamase reporter-gene under control of Vitamin D receptor (VDR) response element, a cell-based assay [GeneBLAzer (VDR -UAS-bla assay developed by Invitrogen] was used to measure VDR ligands signaling. GeneBLAzer VDR -UAS-bla HEK293T cells were used with assay medium containing 2% charcoal-stripped FBS. The assay was performed in clear bottom black Greiner 1536-well plates. 1-alpha,25-Dihydroxy vitaminD3 was used as a positive control in the screen. Library compounds were measured for their ability to stimulate the reporter gene activity. Compounds were screened in a titration series in 1536-well format. The fluorescence intensity (405 nm excitation, 460/530 nm emission) was measured using an EnVision plate reader. Data was normalized relative to 1-alpha,25-Dihydroxy vitaminD3 control (50 nM, 100%) and DMSO only wells (basal, 0%). Concentration-response titration points for each compound were fitted to the Hill equation yielding concentrations of half-maximal stimulation (EC50) and maximal response (efficacy) values.
qHTS protocol for VDR beta-lactamase assay in agonist mode
as §6
1. Reagent; 6 uL; 2000 cells/well
2. Incubation; 37 C for 5 hrs
4. Controls (1-alpha,25-Dihydroxy vitaminD3); 23 nL,
- Final concentrations of 50 nM and 15 nM in two columns
5. Incubation; 37 C for 16 hrs
6. Detection reagent; 1 uL of CCF4-dye
7. Incubation; RT for 2 hrs
8. Detection; Fluorescence; Envision plate reader
For the molecule `Cc1cc(O)c2c(c1)C(=O)c1cccc(O)c1C2=O`, the outcome was inactive.
For `CC(C=CC1=C(C)CCCC1(C)C)=CC=CC(C)=CC(=O)Nc1ccc(O)cc1`, the result was inactive.
For `O=C1c2cccc(O)c2C(=O)c2c(O)cc(CO)cc21`, the result was inactive.
For `OC[C@@H](O)[C@@H](O)[C@H](O)[C@@H](O)CO`, the result was inactive.
Take `C[C@]12CC[C@@H]3c4ccc(O)cc4CC[C@H]3[C@H]1CC[C@H]2O`: the outcome was inactive.
